Assay results as given in PubChem BioAssay (EPA / NIEHS).
Active and inactive are the calls of the source. How the source made its calls: active means hit-call score of the fitted dose curve at least 0.9, where 1 is the maximum; inactive means score below 0.9.

What was measured:
Conditions in all cases: mRNA level, 48 h; actives raise or lower the signal
[1] = read-out: Cytochrome P450 3A4 (Homo sapiens) (UniProt P08684); test: LTEA_HepaRG_CYP3A4: Life Technologies and Expression Analysis (LTEA) Assay for CYP3A4 using HepaRG (AID 2283487)
Summary of the method: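 Differentiated HepaRG cells, plated 48 h, then dosed 48 h in serum-free induction medium with 0.5% DMSO, 8 half-log concentrations up to 100 uM, duplicate. CYP3A4 mRNA by qRT-PCR, normalized to ACTB/GAPDH/POLR2A; bidirectional fit versus DMSO.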

[2] = read-out: DNA damage-inducible transcript 3 (DDIT3), DDIT3 (gene 1649); test: LTEA_HepaRG_DDIT3: Life Technologies and Expression Analysis (LTEA) Assay for DNA damage-inducible transcript 3 (DDIT3) using HepaRG (AID 2283488)
Summary of the method: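 DDIT3 transcript was quantified by qRT-PCR with ACTB/GAPDH/POLR2A normalization after 48 h chemical treatment of differentiated HepaRG cells in 0.5% DMSO. Dosing was eight-point, half-log, top 100 uM, duplicate wells. Curves fitted bidirectionally versus DMSO.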

[3] = read-out: Pro-epidermal growth factor (Homo sapiens) (UniProt P01133); test: LTEA_HepaRG_EGF: Life Technologies and Expression Analysis (LTEA) Assay for Epidermal growth factor (EGF) using HepaRG (AID 2283489)
Summary of the method: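 HepaRG cells (~100,000/well, 48 h pre-culture) exposed in duplicate for 48 h in serum-free induction medium to 8 half-log concentrations up to 100 uM in 0.5% DMSO. EGF mRNA by qRT-PCR, normalized to ACTB/GAPDH/POLR2A; bidirectional fit versus DMSO.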

[4] = read-out: Early growth response protein 1 (EGR1) transcription factor, EGR1 (gene 1958); test: LTEA_HepaRG_EGR1: Life Technologies and Expression Analysis (LTEA) Assay for Early growth response protein 1 (EGR1) transcription factor using HepaRG (AID 2283490)
Summary of the method: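 EGR1 expression change in human HepaRG after 48 h chemical exposure, assessed by housekeeping-normalized qRT-PCR; concentration-response up to 100 uM, fitted in both directions against DMSO controls.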

[5] = read-out: Ezrin (EZR), EZR (gene 7430); test: LTEA_HepaRG_EZR: Life Technologies and Expression Analysis (LTEA) Assay for Ezrin (EZR) using HepaRG (AID 2283491)
Summary of the method: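 EZR transcript levels came from Fluidigm qRT-PCR and were normalized to three housekeeping genes after 48 h chemical exposure of HepaRG cells. Dosing used an 8-point half-log series with a 100 uM top concentration in 0.5% DMSO, tested in duplicate; both directions were fitted versus vehicle.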

CYP3A5 (gene 1577) = test: LTEA_HepaRG_CYP3A5: Life Technologies and Expression Analysis (LTEA) Assay for CYP3A5 using HepaRG (AID 2283493)
Summary of the method: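 mRNA levels were quantified by qRT-PCR on Fluidigm arrays and normalized to three housekeeping genes. Differentiated HepaRG cells received 48 h exposure (top 100 uM, half-log steps, 0.5% DMSO vehicle, duplicate); bidirectional fitting versus DMSO.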

[6] = read-out: Fatty Acid-Binding Protein 1 (FABP1), FABP1 (gene 2168); test: LTEA_HepaRG_FABP1: Life Technologies and Expression Analysis (LTEA) Assay for Fatty Acid-Binding Protein 1 (FABP1) using HepaRG (AID 2283494)
Summary of the method: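 Values reflect bidirectional concentration-response fitting of FABP1 mRNA change against 0.5% DMSO controls. Human HepaRG cultures received eight half-log doses (top 100 uM) for 48 h; expression quantified by TaqMan qRT-PCR with housekeeping-gene normalization.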

[7] = read-out: Cytochrome P450 4A22 (Homo sapiens) (UniProt Q5TCH4); test: LTEA_HepaRG_CYP4A22: Life Technologies and Expression Analysis (LTEA) Assay for Cytochrome P450 4A22 (CYP4A22) using HepaRG (AID 2283495)
Summary of the method: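 Differentiated HepaRG cells in serum-free induction medium exposed 48 h in duplicate to eight half-log concentrations up to 100 uM in 0.5% DMSO. CYP4A22 mRNA quantified by TaqMan qRT-PCR, normalized to ACTB, GAPDH and POLR2A; bidirectional fit versus DMSO.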

[8] = read-out: Cytochrome P450 7A1 (Homo sapiens) (UniProt P22680); test: LTEA_HepaRG_CYP7A1: Life Technologies and Expression Analysis (LTEA) Assay for Cytochrome P450 7A1 (CYP7A1) using HepaRG (AID 2283496)
Summary of the method: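 HepaRG, 48 h exposure, 8-pt half-log series from 100 uM, 0.5% DMSO vehicle, duplicates. Readout: TaqMan qRT-PCR mRNA vs three housekeeping genes; bidirectional curve fit against DMSO baseline.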

[9] = read-out: Glutathione S-Transferase (GSTA2), GSTA2 (gene 2939); test: LTEA_HepaRG_GSTA2: Life Technologies and Expression Analysis (LTEA) Assay for Glutathione S-Transferase (GSTA2) using HepaRG (AID 2283497)
Summary of the method: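 Oxidative-stress marker GSTA2 is quantified by TaqMan qRT-PCR in HepaRG cultures treated 48 h across an eight-point range to 100 uM. Expression is normalized to endogenous controls and compared with 0.5% DMSO vehicle.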

[10] = read-out: Glutamate-cysteine ligase catalytic (GCLC), GCLC (gene 2729); test: LTEA_HepaRG_GCLC: Life Technologies and Expression Analysis (LTEA) Assay for Glutamate-cysteine ligase catalytic (GCLC) using HepaRG (AID 2283498)
Summary of the method: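 Oxidative-stress marker GCLC is measured as mRNA change in human HepaRG liver cells after 48 h chemical treatment in 0.5% DMSO, eight concentrations from 100 uM. Activity is fitted bidirectionally against vehicle.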

[11] = read-out: growth arrest and DNA damage 45 (GADD45G), GADD45G (gene 10912); test: LTEA_HepaRG_GADD45G: Life Technologies and Expression Analysis (LTEA) Assay for growth arrest and DNA damage 45 (GADD45G) using HepaRG (AID 2283499)
Summary of the method: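 Differentiated human HepaRG cells, 48 h post-plating, exposed 48 h in serum-free induction medium to 8 half-log concentrations (top 100 uM, 0.5% DMSO) in duplicate. GADD45G mRNA measured by Fluidigm TaqMan qRT-PCR, normalized to ACTB, GAPDH, POLR2A; bidirectional fit versus DMSO.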

[12] = read-out: Glutathione S-transferase M3 (GSTM3), GSTM3 (gene 2947); test: LTEA_HepaRG_GSTM3: Life Technologies and Expression Analysis (LTEA) Assay for Glutathione S-transferase M3 (GSTM3) using HepaRG (AID 2283501)
Summary of the method: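 Differentiated human HepaRG cells were exposed in duplicate for 48 h in serum-free induction medium, 8 points from 100 uM top in half-log steps, 0.5% DMSO. GSTM3 mRNA was measured by TaqMan qRT-PCR, normalized to ACTB, GAPDH and POLR2A; bidirectional fit versus DMSO.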

[13] = read-out: Heat shock 70 kDa protein 1 (HSPA1A), gene 3303; test: LTEA_HepaRG_HSPA1A: Life Technologies and Expression Analysis (LTEA) Assay for Heat shock 70 kDa protein 1 (HSPA1A) using HepaRG (AID 2283502)
Summary of the method: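 HSPA1A expression measured by qRT-PCR with ACTB/GAPDH/POLR2A normalization; curves fitted in both directions relative to DMSO vehicle. Exposure: 48 h in HepaRG cells, duplicate 8-point half-log series from 100 uM, 0.5% DMSO, serum-free induction medium.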

[14] = read-out: Hypoxia-inducible factor 1-alpha (Homo sapiens) (UniProt Q16665); test: LTEA_HepaRG_HIF1A: Life Technologies and Expression Analysis (LTEA) Assay for Hypoxia-inducible factor 1 (HIF1A) Trancription factor using HepaRG (AID 2283503)
Summary of the method: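 HIF1A transcript level read by qRT-PCR (ACTB, GAPDH, POLR2A normalization) after 48 h chemical exposure of HepaRG cultures. Eight half-log concentrations, top 100 uM, 0.5% DMSO vehicle, duplicates; bidirectional curve fit against DMSO baseline.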

[15] = read-out: 3-Hydroxy-3-Methylglutaryl-CoA Synthase 2 (HMGCS2), HMGCS2 (gene 3158); test: LTEA_HepaRG_HMGCS2: Life Technologies and Expression Analysis (LTEA) Assay for 3-Hydroxy-3-Methylglutaryl-CoA Synthase 2 (HMGCS2) using HepaRG (AID 2283504)
Summary of the method: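 Human HepaRG cells in serum-free induction medium were exposed in duplicate for 48 h to 8-point half-log series from 100 uM top in 0.5% DMSO. HMGCS2 mRNA measured by TaqMan qRT-PCR, normalised to ACTB, GAPDH, POLR2A; bidirectional fit versus DMSO.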

HGF (gene 3082) = test: LTEA_HepaRG_HGF: Life Technologies and Expression Analysis (LTEA) Assay for Hepatocyte Growth Facto (HGF) using HepaRG (AID 2283505)
Summary of the method: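 Differentiated HepaRG cells in serum-free induction medium exposed 48 h in duplicate, 8 half-log concentrations from 100 uM in 0.5% DMSO. HGF mRNA by qRT-PCR, normalised to ACTB, GAPDH, POLR2A; bidirectional fitting.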

[16] = read-out: Cytochrome P450 3A7 (Homo sapiens) (UniProt P24462); test: LTEA_HepaRG_CYP3A7: Life Technologies and Expression Analysis (LTEA) Assay for CYP3A7 using HepaRG (AID 2283492)
Summary of the method: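 Differentiated HepaRG cells in serum-free induction medium exposed 48 h in duplicate to 8-point half-log series from 100 uM top in 0.5% DMSO. CYP3A7 mRNA by qRT-PCR, normalized to ACTB/GAPDH/POLR2A, bidirectional fit versus DMSO.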

[17] = read-out: Glutamate-cysteine ligase regulatory (GCLM), GCLM (gene 2730); test: LTEA_HepaRG_GCLM: Life Technologies and Expression Analysis (LTEA) Assay for Glutamate-cysteine ligase regulatory (GCLM) using HepaRG (AID 2283500)
Summary of the method: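 GCLM expression quantified by qRT-PCR, normalized to three housekeeping genes, after 48 h chemical treatment of HepaRG cells in duplicate at 8 concentrations (top 100 uM, half-log steps, 0.5% DMSO). Changes fitted both directions against vehicle.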

Measured: AC50

Sequence of Cytochrome P450 3A4 (Homo sapiens) (P08684 whole entry, looked up): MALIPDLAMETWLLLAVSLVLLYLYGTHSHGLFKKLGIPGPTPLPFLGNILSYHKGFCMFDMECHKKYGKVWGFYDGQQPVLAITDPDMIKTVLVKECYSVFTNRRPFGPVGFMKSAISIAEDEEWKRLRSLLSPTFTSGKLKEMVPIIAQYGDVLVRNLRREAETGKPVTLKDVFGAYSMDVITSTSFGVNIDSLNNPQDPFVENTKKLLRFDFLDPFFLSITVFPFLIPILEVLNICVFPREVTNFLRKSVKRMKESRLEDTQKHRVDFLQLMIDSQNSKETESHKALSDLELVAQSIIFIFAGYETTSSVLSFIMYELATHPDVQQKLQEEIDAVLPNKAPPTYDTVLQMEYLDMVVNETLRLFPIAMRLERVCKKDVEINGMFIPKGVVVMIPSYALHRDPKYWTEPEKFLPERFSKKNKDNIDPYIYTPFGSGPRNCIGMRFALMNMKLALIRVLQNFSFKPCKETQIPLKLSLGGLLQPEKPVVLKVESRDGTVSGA
Sequence of Hypoxia-inducible factor 1-alpha (Homo sapiens) (Q16665 whole entry, looked up): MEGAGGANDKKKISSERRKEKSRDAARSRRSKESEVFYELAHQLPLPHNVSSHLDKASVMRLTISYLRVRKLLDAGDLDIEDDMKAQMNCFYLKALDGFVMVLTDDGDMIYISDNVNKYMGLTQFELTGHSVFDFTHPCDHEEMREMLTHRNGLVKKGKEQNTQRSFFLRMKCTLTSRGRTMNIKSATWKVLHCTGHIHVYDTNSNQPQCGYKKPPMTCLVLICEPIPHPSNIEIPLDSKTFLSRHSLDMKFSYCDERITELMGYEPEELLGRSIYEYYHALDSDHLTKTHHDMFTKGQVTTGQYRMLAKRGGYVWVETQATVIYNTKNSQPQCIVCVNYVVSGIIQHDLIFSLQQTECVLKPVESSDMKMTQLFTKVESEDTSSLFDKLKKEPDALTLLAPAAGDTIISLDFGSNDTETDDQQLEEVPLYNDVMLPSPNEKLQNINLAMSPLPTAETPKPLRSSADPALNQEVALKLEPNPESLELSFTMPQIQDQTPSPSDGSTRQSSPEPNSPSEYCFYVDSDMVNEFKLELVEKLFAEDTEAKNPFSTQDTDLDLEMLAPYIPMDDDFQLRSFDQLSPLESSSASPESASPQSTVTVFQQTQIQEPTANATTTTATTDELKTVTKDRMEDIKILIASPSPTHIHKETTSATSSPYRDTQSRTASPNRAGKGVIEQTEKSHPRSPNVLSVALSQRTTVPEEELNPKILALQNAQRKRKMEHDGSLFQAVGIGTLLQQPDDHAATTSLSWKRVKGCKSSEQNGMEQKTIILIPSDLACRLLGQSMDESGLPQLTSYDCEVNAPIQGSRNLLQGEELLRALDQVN
Sequence of Cytochrome P450 3A7 (Homo sapiens) (P24462 whole entry, looked up): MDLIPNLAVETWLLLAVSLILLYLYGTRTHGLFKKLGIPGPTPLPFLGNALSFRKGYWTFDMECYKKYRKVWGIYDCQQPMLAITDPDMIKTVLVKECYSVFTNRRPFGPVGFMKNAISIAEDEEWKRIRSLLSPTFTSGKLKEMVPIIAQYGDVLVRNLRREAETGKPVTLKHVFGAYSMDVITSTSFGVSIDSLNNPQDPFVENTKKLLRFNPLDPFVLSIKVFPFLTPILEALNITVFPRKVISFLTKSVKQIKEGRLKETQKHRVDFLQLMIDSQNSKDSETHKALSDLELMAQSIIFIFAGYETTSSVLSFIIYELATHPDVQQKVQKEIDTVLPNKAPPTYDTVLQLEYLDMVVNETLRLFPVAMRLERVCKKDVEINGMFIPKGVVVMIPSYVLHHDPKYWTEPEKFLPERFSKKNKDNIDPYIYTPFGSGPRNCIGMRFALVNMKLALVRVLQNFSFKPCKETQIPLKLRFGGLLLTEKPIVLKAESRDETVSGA

CCNc1nc(NC(C)C)nc(SC)n1
active: [1] 2.44 µM | [6] 28.3 µM | [8] 35.5 µM | [11] 63.9 µM | [15] 50 µM
not listed: [16] | [17]
inactive: all other assays above

Nn1cnnc1
not listed: [17]
inactive: all other assays above

CCOCCOC(C)=O
not listed: [16] | [17]
inactive: all other assays above

CO/C=C(/C(=O)OC)c1ccccc1COc1cccc(C(F)(F)F)n1
active: [1] 8.05 µM | [2] 8.83 µM | [3] 50 µM | [5] 5.1 µM | CYP3A5 (gene 1577) 12.1 µM | [6] 5.35 µM | [7] 5.06 µM | [8] 8.85 µM | [9] 9.29 µM | [11] 6.56 µM | [17] 8.95 µM | [12] 50 µM | [14] 32 µM | [15] 6.85 µM | HGF (gene 3082) 50 µM
inactive: [4] | [10] | [13]

C=CC(=O)NCNC(=O)C=C
active: [6] 50 µM | [7] 24.6 µM | [9] 12.7 µM | [14] 15.6 µM
not listed: [16] | [17]
inactive: all other assays above

Cc1cccc([N+](=O)[O-])c1
not listed: [3] | [7] | [8] | [16] | [17]
inactive: all other assays above
